Source: PubChem
D1 agonist – Allosteric Agonists of the Human D1 Dopamine Receptor: qHTS; HEK293 T-REx D1 cells, calcium flux, agonist mode; activation, % at 2 µM; 360,000 tested, 1% active; AID 504660, 2011
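Agonism was scored from calcium flux recorded over 180 s (1 read/s) after pintool compound addition, following a 10-cycle baseline. Cells were inducible force-coupled HEK293 TREx D1, plated overnight at 30 C and loaded with no-wash calcium dye.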
TRHR ag – qHTS for Small Molecule Agonists and Allosteric Enhancers of Human TRH Receptor: Primary Screen for Agonists. Thyrotropin-releasing hormone receptor (Homo sapiens), P34981. 360,000 tested, 0.18% active. AID 493084, 2011. activation, % at 2 µM. TRHR cells, calcium flux fluo-8, FDSS agonist mode
Target sequence (P34981 whole entry, looked up): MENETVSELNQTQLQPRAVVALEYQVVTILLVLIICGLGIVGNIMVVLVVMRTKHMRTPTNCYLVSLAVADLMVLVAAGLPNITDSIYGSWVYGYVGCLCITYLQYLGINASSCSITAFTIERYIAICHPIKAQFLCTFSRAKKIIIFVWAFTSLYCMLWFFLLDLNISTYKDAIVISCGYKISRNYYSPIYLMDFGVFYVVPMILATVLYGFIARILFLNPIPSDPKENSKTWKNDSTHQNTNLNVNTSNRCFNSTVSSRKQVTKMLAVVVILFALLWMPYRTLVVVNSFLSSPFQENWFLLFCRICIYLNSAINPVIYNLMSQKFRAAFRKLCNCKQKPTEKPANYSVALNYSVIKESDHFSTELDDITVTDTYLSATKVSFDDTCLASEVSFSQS
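Steps: seed TRHR cells overnight; add fluo-8 no-wash Ca dye, RT 30 min–1.5 h; record 10 s baseline; pin-transfer compounds; monitor fluorescence 1 cycle/s for the agonist window. Calcium increases flag candidate agonists.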
D1 potentiator – Potentiators of Human D1 Dopamine Receptor: qHTS; potentiation, % at 10 µM; HEK293 TREx D1 cells, calcium flux, dopamine EC20 potentiation; D(1A) dopamine receptor (Homo sapiens), P21728; 360,000 tested, 0.036% active; in the data active = potentiation above about 30%
TRHR PAM – qHTS for Small Molecule Agonists and Allosteric Enhancers of Human TRH Receptor: Primary Screen for Enhancers; enhancement, % at 2 µM; TRHR cells, fluo-8 calcium fluorescence, EC20 TRH enhancement; 360,000 tested, 0.66% active; Thyrotropin-releasing hormone receptor (Homo sapiens), P34981; in the data active = enhancement above about 30%
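TRHR-expressing cells loaded with fluo-8 calcium dye were read kinetically (ex 480/em 530) during compound addition, then stimulated with an EC20 of TRH (10 nM final). Enhancement of the Gq-mediated intracellular calcium response was scored.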
D1 antag – Antagonist of Human D 1 Dopamine Receptor: qHTS. activity change, negative = inhibition, % at 10 µM. HEK293 TREx D1 cells, calcium flux, dopamine EC80; stronger effect = lower value. D(1A) dopamine receptor (Homo sapiens), P21728. 360,000 tested, 3.2% active; in the data active = activity change below about -30%
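Using tetracycline-induced force-coupled D1 Hek293 cells and a calcium dye, signals were followed for 180 s after compound, then for 180 s after EC80 dopamine, to detect inhibitors.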
Each line names hits and unclear results; the compound was inactive in the other large screens; ! = a repeat was not active. The list is not random: actives were taken first. Their share in the collection is about 4.6%. Cut-off read from the data, not from the text of the source, unless noted: active = activation above about 30%; inactive = the rest.

CCOc1ccc2nc(NC3=NC(C)(C)C=C(C)N3)nc(C)c2c1	TRHR PAM 32
O=C(Nc1ccccc1C(=O)Nc1ccccn1)c1cc(F)c(F)cc1Cl	D1 antag -31
CCOc1cc(CNc2ccc(S(N)(=O)=O)cc2)cc(Cl)c1OC	none
O=C(COC(=O)c1ccc2ccccc2c1O)Nc1ccccc1	none
COc1ccccc1C(=O)N1CCC(c2noc(-c3ccc(S(=O)(=O)N4CCCC4)cc3)n2)CC1	none
Cc1ccc(CN2CCC(C(=O)Nc3cccc(-c4cccc(F)c4)c3)CC2)o1	none
Cc1ccc2c(c1)C1CN(C)CCC1N2C(=O)Nc1ccc(Cl)cc1 (stereo unspecified)	D1 agonist 36, D1 antag -73
O=C(CC(c1ccccc1)c1ccccc1)Nc1nn[nH]n1	D1 antag -31.3
CC(C)(C)S(=O)(=O)c1cnc(-c2ccc(Cl)cc2)nc1N	none
O=[S+]([O-])(/C=C/c1nc(Nc2cc(F)cc(F)c2)c2ncn(CC(F)F)c2n1)c1ccccc1	none
Cc1ccccc1CNC(=O)C(=O)NCC(c1cccs1)S(=O)(=O)c1ccc(Cl)cc1 (stereo unspecified)	none (no result: D1 antag)
CCCc1nn2c(=O)cc(COC(=O)c3cccc(NC(=O)COc4ccccc4C)c3)nc2s1	none
COc1ccc(C(=O)c2sc3nc(-c4ccccc4)ccc3c2N)cc1	D1 agonist 157.9
CC(=O)Nc1ccc(NC(=O)COc2ccc(-c3ccc(C#N)cc3)cc2)cc1	none
CCCCOc1ccc(NC2=NC3(CCCCC3)N=C(N)N2)cc1	none
Cc1cc2c(s1)c1cnn(Cc3c(F)cccc3C(F)(F)F)c(=O)c1n2C	none
COc1ccc(OC)c(NC(=O)N2CCCC(C(=O)c3ccccc3OC)C2)c1 (stereo unspecified)	D1 antag -36
COc1ccc(CN(C)CC(O)COc2ccc(-c3ccccc3)cc2)cc1OC (stereo unspecified)	D1 agonist 42.7
COc1cccc(N=Cc2c[nH][nH]c2=O)c1	D1 antag -30.7
Cc1nc(-c2ccccc2)sc1C1(C)CC(c2cccc([N+](=O)[O-])c2)=NO1 (stereo unspecified)	D1 antag -42
CCOc1ccccc1C1C(C(=O)N2CCCCC2)=C(C)Nc2nc3ccccc3n21 (stereo unspecified)	none
N#C/C(=C/c1ccc(N2CCOCC2)o1)C(=O)Nc1ccccc1	D1 agonist 215, TRHR ag 90
Cc1ccc(C2=NN(C(=O)CSc3nnnn3C)C(c3ccco3)C2)cc1 (stereo unspecified)	none (no result: D1 potentiator)
CCOc1ccc(NC(=O)C2CCN(c3nnc(-n4c(C)ccc4C)s3)CC2)cc1	none
CCOC(=O)c1cc2c(=O)n3ccccc3nc2n(C(C)C)c1=NC(=O)C(C)(C)Oc1ccc(Cl)cc1	D1 antag -40
OC(CNc1ccccc1)COc1ccc(OCC(O)CNc2ccccc2)cc1 (stereo unspecified)	D1 antag -40
Cc1ccc(S(=O)(=O)N2CCN(Cc3nnc(-c4c(-c5ccccc5)noc4C)o3)CC2)cc1	D1 antag -42 (no result: D1 potentiator)
CCC(Sc1nc2cc(OC)c(OC)cc2c(=O)n1CCc1ccc(Cl)cc1)C(=O)NCCOC (stereo unspecified)	none
O=C(c1ccccc1)c1cnc[nH]1	TRHR PAM 30.4
O=c1c2cc3c(cc2nc2sc(Nc4ccc(F)c(Cl)c4)nn12)OCO3	D1 agonist 55
Cc1ccc(C(=O)N[C@@H](C)CN2C3=NC[C@H](C(C)C)N3C[C@H]2Cc2ccc(O)cc2)cc1Br	D1 antag -57
C[C@@H]1CN(CCCn2c3ccccc3c3ccccc32)C[C@H](C)N1	D1 agonist 40
CC(C)(C)NC(=O)C(c1ccccn1)N(C(=O)c1csnn1)C1CCCCC1 (stereo unspecified)	none
Nc1nnc(SCC(=O)OCC(=O)Nc2ccccc2F)s1	D1 antag -56
CC1(C)C2CCC1(CS(=O)(=O)NC1CCCC1)C(=O)C2 (stereo unspecified)	none
COc1cc(OC)c(OC)cc1CNC(=O)c1cccc(S(=O)(=O)N2CCc3ccccc3C2)c1	none
Oc1cncc(-c2cccnc2)c1	TRHR PAM 31 (no result: D1 antag)
CCOC(=O)c1c(-c2cccs2)csc1NC(C)=O	none
O=C(COC(=O)c1ccc(O)cc1O)Nc1ccc2ccccc2c1	D1 antag -37
COc1ccc(CCn2c(-c3ccccc3)nc3c(c(=O)c4ccccc4n3C)c2=O)cc1	none
CC(NC(=O)c1noc2c1CCCCC2)c1ccccc1 (stereo unspecified)	TRHR PAM 30
CN(C)c1ccc(NC2=C(Cl)C(=O)c3ccccc3C2=O)cc1	D1 antag -66
COc1ccccc1N1CCN(c2ccc(NC(=O)c3ccc(C)cc3)cc2C(=O)O)CC1	none
CCc1nnc2c(N3CCN(c4cccc(C(F)(F)F)c4)CC3)nc3ccccc3n12	none
CCOC(=O)C1=C(C)NC(SCC(N)=O)=C(C#N)C1c1cccs1 (stereo unspecified)	none
Cc1ccc(-n2nc(C(=O)N(C)c3ccccc3Cl)c3c4ccccc4n(C)c3c2=O)cc1	TRHR ag 55.8
O=C(N1CCOCC1)N1CCC(n2nnc3cc(F)ccc32)CC1	none
COc1ccc(NC(=O)COC(=O)c2ccc(-n3cnnn3)cc2)cc1Cl	TRHR PAM 30.9
N#C/C(=C\c1ccc(N2CCCCC2)o1)C(N)=O	D1 agonist 37
O=C(NC1CC2CCCC(C1)N2Cc1ccc(F)cc1)c1ccc(F)cc1 (stereo unspecified)	D1 antag -68
O=C(COc1ccccc1)NCCS(=O)(=O)N1CCN(c2ccccc2)CC1	D1 antag -35
CCOCCCNC(=O)c1c[nH]c2ccc(S(=O)(=O)Nc3cccc(Cl)c3C)cc2c1=O	none
COc1cc2c3nnc(-c4ccc(F)cc4)c-3cn(Cc3ccccc3F)c2cc1OC	D1 antag -52.9
Fc1ccc(-c2ccc(CNCCSc3nnnn3-c3ccccc3)o2)cc1	D1 agonist 34
O=C(Nc1ccc(F)cc1)[C@H](Cc1ccccc1)N1Cc2ccccc2C1=O	none
OCC1(Cc2ccccc2)CCN(Cc2cnc(-c3ccc(Cl)cc3)nc2)CC1	none
CC(=O)c1c(C)[nH]c(C(=O)Nc2cccc(S(=O)(=O)N(C)c3ccccc3)c2)c1C	D1 antag -44
